Test results reported in PubChem BioAssay (Tox21).
A number with no mark means an inactive call. Records with an inconclusive call do not appear. Entries that show only a call come without a potency. Activity calls are given as the source filed them. Unless noted, the call rests on the fitted dose curve; in most records, active means well fitted curve in the direction sought with a large enough effect in the repeat runs; inconclusive means weak or mixed curves; inactive means no such curve, though single readings can be large; an effect the other way counts as inactive or inconclusive.

What was measured:
[1] = A CellTox Green Cytotoxicity Assay to monitor cytotoxicity in HEK293 cells - 32 hour (AID 1224881); further: nearly all actives have a fitted effect of over 40% in size
Procedure, shortened: (§1)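 HEK293 cells premixed with CellTox Green dye were seeded at 600 cells/well and left 5 h at 37 C/5% CO2 before pin transfer of 23 nL compound in DMSO. Fluorescence from dye bound to dead-cell DNA was read during 40 h treatment.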

[2] = A CellTox Green Cytotoxicity Assay to monitor cytotoxicity in HepG2 cells - 0 hour (AID 1224882); further: nearly all actives have a fitted effect of over 35% in size
Procedure, shortened: (§2)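 HepG2 cells were seeded together with the CellTox Green dye at 600 cells/well, left 5 h at 37 C/5% CO2, then given compounds in DMSO. Fluorescence from dye bound to dead-cell DNA was read repeatedly over 40 h of treatment at 37 C.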

[3] = A CellTox Green Cytotoxicity Assay to monitor cytotoxicity in HepG2 cells - 32 hour (AID 1224883); further: nearly all actives have a fitted effect of over 50% in size; further: potency means the concentration at half of the fitted maximal effect
Procedure, shortened: as §2

[4] = A CellTox Green Cytotoxicity Assay to monitor cytotoxicity in HEK293 cells - 8 hour (AID 1224884); further: nearly all actives have a fitted effect of over 35% in size
Procedure, shortened: as §1

[5] = qHTS RealTime-Glo MT Cell Viability Assay in HepG2 cells - 16 hour (AID 1224885); further: nearly all actives have a fitted effect of over 50% in size
Procedure, shortened: (§3)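 Viability was tracked continuously by NanoLuc luminescence from prosubstrate reduced by living HepG2 cells, at successive time points over 40 h of compound exposure. Cells with reagent were preincubated 5 h at 37 °C before compound addition.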

[6] = qHTS RealTime-Glo MT Cell Viability Assay in HEK293 cells - 24 hour (AID 1224886); further: nearly all actives have a fitted effect of over 50% in size; further: potency means the concentration at half of the fitted maximal effect
Procedure, shortened: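 Viability tracked continuously by luminescence as live cells reduce a prosubstrate for NanoLuc; HEK293 cells preincubated 5 h, compound-treated at 37 C, and read at 0, 8, 16, 24, 32 and 40 h.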

[7] = qHTS RealTime-Glo MT Cell Viability Assay in HEK293 cells - 8 hour (AID 1224887); further: nearly all actives have a fitted effect of over 50% in size; further: potency means the concentration at half of the fitted maximal effect
Procedure, shortened: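 HEK293 cells mixed with RealTime-Glo reagents (NanoLuc plus cell-permeant prosubstrate) at 600 cells/well, preincubated 5 h at 37 C/5% CO2, then given 23 nL compound in DMSO. Nonlytic luminescence from viable cells was read at 0, 8, 16, 24, 32 and 40 h.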

[8] = A CellTox Green Cytotoxicity Assay to monitor cytotoxicity in HEK293 cells - 16 hour (AID 1224888); further: nearly all actives have a fitted effect of over 35% in size
Procedure, shortened: as §1

[9] = qHTS RealTime-Glo MT Cell Viability Assay in HepG2 cells - 0 hour (AID 1224889); further: nearly all actives have a fitted effect of over 50% in size
Procedure, shortened: as §3

[10] = A CellTox Green Cytotoxicity Assay to monitor cytotoxicity in HepG2 cells - 8 hour (AID 1224890); further: nearly all actives have a fitted effect of over 45% in size
Procedure, shortened: as §2

[11] = qHTS assay to identify small molecule antagonists of the estrogen receptor alpha (ER-alpha) signaling pathway using the BG1 cell line in the presence of 0.1 nM 17-beta-estradiol - cell viability counter screen (AID 1259241); further: nearly all actives have a fitted effect of over 40% in size
Procedure, shortened: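 Measures cytotoxicity alongside the ER-alpha antagonist readout: VM7Luc4E2 cells, charcoal-stripped serum, 0.1 nM 17beta-estradiol final, 22 hr compound incubation at 37C, CellTiter-Fluor fluorescence.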

[12] = qHTS assay to identify small molecule antagonists of the androgen receptor (AR) signaling pathway using the MDA cell line in the presence of 0.5 nM R1881 - cell viability counter screen (AID 1259242); further: nearly all actives have a fitted effect of over 45% in size
Procedure, shortened: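 MDA-kb2 cells (human breast carcinoma, stably carrying MMTV-luciferase reporter) were exposed to compounds with 0.5 nM R1881 (final) for 16 hr at 37C, 0% CO2; viability then read as live-cell protease fluorescence (CellTiter-Fluor, 30 min) in the same wells.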

[13] = molecular target: Estrogen receptor (Homo sapiens) (UniProt P03372); assay: qHTS assay to identify small molecule antagonists of the estrogen receptor alpha (ER-alpha) signaling pathway using the BG1 cell line in the presence of 0.1 nM 17-beta-estradiol (AID 1259244); further: nearly all actives have a fitted effect of over 50% in size; further: potency means the concentration at half of the fitted maximal effect
Procedure, shortened: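 VM7Luc4E2 cells (endogenous full-length ER-alpha, stable 4xERE-luciferase) were grown 5 days in phenol red-free medium with charcoal-stripped FBS, then exposed 22 h at 37C to compounds plus 0.1 nM (final) 17beta-estradiol; ONE-Glo luminescence read-out.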

[14] = qHTS assay to identify small molecule HDAC inhibitors (AID 1259364); further: top concentration of the series differs between compounds; nearly all actives have a fitted effect of over 45% in size
Procedure, shortened: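 Wild-type HCT-116 cells were plated overnight, exposed to compounds for 2 h at 37 °C, then given HDAC-Glo class I/II luminogenic reagent for 30 min at room temperature before luminescence was read.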

[15] = qHTS assay to identify small molecule HDAC inhibitors - cell viability counter screen (AID 1259365)
Procedure, shortened: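 Following a 2hr exposure of overnight-plated wild-type HCT-116 cells to DMSO-delivered compounds, CellTiter-Glo was added and luminescence recorded after 30min at room temperature.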

[16] = qHTS assay to identify small molecule agonists of the sonic hedgehog signaling (Shh) pathway - cell viability counter screen (AID 1259366); further: nearly all actives have a fitted effect of over 50% in size
Procedure, shortened: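 After a 4hr attachment at 37C, NIH/3T3 cells bearing an integrated Gli1-driven luciferase reporter were dosed with compounds. Treatment lasted 24hr, with the final hour including CellTiter-Fluor for a fluorescence viability measurement.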

[17] = qHTS assay to identify small molecule antagonists of the sonic hedgehog signaling (Shh) pathway - cell viability counter screen (AID 1259367); further: nearly all actives have a fitted effect of over 55% in size
Procedure, shortened: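 After a 4 hr settling period, 3T3 Gli1-Luc cells were treated with DMSO-dissolved chemicals and conditioned medium, kept 24 hr at 37C in 5% CO2, and assayed for viability by CellTiter-Fluor fluorescence following 1 hr reagent incubation.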

[18] = molecular target: Androgen receptor (Homo sapiens) (UniProt P10275); assay: qHTS assay to identify small molecule antagonists of the androgen receptor (AR) signaling pathway using the MDA cell line in the presence of 0.5 nM R1881 (AID 1259243); further: nearly all actives have a fitted effect of over 50% in size; further: potency means the concentration at half of the fitted maximal effect
Procedure, shortened: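 MDA-kb2 human breast carcinoma cells carrying an MMTV-luciferase reporter (AR- and GR-responsive) were plated, rested 5 hr at 37C, dosed with compounds, then stimulated with 0.5 nM R1881 (final) for 16 hr; luminescence was read after ONE-Glo.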

[19] = qHTS assay to identify small molecule phospholipidosis (PLD) inducers (AID 1259344; active means well fitted curve in the direction sought with a large enough effect; an effect the other way counts as inactive or inconclusive)
Procedure, shortened: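 HepG2 cells grown on collagen I take up LipidTOX Red while exposed to compound for 24 h; after fixation they are imaged at 20x and pit metrics are extracted.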

[20] = qHTS assay to identify small molecule agonists of the sonic hedgehog signaling (Shh) pathway (AID 1259368; calls by dose curve; further: series mostly up to about 92 µM; nearly all actives have a fitted effect of over 15% in size)
Procedure, shortened: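 NIH/3T3-derived 3T3Gli1-Luc cells carrying a stably integrated Gli1 response element–firefly luciferase reporter were plated, left 4 hr at 37 C, then given compounds in DMSO for 24 hr. Luminescence was read 30 min after adding luciferase reagent.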

Chain of Androgen receptor (Homo sapiens) (P10275 whole entry, looked up): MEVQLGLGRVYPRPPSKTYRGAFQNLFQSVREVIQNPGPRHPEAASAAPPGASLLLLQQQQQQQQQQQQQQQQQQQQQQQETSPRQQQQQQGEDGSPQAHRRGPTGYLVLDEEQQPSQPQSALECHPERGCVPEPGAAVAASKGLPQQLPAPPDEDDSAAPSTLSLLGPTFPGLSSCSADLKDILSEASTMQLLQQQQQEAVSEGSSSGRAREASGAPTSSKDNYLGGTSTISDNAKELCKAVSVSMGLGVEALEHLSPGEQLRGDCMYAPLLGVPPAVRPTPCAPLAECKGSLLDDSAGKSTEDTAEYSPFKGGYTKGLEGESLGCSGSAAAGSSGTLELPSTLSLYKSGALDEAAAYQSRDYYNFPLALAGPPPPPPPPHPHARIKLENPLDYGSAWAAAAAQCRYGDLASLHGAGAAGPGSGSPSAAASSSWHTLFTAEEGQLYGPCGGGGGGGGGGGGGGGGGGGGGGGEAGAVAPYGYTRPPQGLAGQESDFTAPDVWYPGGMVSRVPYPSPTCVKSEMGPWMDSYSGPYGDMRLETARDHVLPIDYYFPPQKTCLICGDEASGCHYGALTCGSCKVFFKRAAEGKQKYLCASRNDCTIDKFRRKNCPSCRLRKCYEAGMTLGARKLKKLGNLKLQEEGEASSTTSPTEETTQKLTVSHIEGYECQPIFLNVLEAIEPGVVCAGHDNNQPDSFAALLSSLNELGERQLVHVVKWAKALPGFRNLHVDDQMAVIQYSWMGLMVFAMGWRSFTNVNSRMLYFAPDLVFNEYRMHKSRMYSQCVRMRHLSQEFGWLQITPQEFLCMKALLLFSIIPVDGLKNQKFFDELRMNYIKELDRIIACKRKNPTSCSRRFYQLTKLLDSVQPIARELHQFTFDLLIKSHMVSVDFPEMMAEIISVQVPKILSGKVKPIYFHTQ
Chain of Estrogen receptor (Homo sapiens) (P03372 whole entry, looked up): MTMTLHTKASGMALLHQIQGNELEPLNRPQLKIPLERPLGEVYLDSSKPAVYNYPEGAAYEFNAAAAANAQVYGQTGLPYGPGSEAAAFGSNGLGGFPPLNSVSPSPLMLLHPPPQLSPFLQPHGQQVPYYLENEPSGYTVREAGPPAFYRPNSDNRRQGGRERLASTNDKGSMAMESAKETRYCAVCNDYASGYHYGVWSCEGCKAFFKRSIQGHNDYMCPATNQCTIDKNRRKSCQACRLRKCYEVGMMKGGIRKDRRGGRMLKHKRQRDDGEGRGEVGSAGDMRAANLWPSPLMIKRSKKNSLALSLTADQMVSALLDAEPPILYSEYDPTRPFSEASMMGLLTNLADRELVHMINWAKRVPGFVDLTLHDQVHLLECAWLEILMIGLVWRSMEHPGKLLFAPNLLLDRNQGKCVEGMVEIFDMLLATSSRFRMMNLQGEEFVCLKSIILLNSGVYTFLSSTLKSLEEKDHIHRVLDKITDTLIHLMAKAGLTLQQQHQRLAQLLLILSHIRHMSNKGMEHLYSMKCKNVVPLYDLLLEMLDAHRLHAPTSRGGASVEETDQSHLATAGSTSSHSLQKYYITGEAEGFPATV

Structure (SMILES)	Potency [1]	Potency [2]	Potency [3]	Potency [4]	Potency [5]	Potency [6]	Potency [7]	Potency [8]	Potency [9]	Potency [10]	Potency [11]	Potency [12]	Potency [13]	Potency [14]	Potency [15]	Potency [16]	Potency [17]	Potency [18]	outcome [19]	Potency [20]
O=C(CCCN1CCC(O)(c2ccc(Br)cc2)CC1)c1ccc(F)cc1	inactive	inactive	26.8 µM (active)	inactive	inactive	10.7 µM (active)	8.49 µM (active)	inactive	inactive	inactive	inactive	inactive	inactive	inactive	inactive	inactive	inactive	–	–	–
CCCOC(=O)c1ccc(N)cc1	inactive	inactive	inactive	inactive	inactive	inactive	inactive	inactive	inactive	inactive	inactive	inactive	inactive	inactive	inactive	inactive	inactive	inactive	inactive	inactive
CC(C)(CCl)c1ccccc1	inactive	inactive	inactive	inactive	inactive	inactive	inactive	inactive	inactive	inactive	inactive	inactive	inactive	inactive	inactive	inactive	inactive	–	–	inactive
Cc1ccc(Nc2nccc(N(C)c3ccc4c(C)n(C)nc4c3)n2)cc1S(N)(=O)=O	inactive	inactive	inactive	inactive	inactive	1.51 µM (active)	2.13 µM (active)	inactive	inactive	inactive	inactive	inactive	–	inactive	inactive	–	inactive	11.9 µM (active)	–	inactive
COCC(O)CO (centres undefined)	inactive	inactive	inactive	inactive	inactive	inactive	inactive	inactive	inactive	inactive	inactive	inactive	inactive	inactive	inactive	inactive	inactive	–	–	inactive
Brc1cc(-c2ccc(Br)c(Br)c2Br)cc(Br)c1Br	inactive	inactive	inactive	inactive	inactive	inactive	inactive	inactive	inactive	inactive	inactive	inactive	inactive	inactive	inactive	inactive	inactive	–	–	–
CC(C)C(=O)O	inactive	inactive	inactive	inactive	inactive	inactive	inactive	inactive	inactive	inactive	inactive	inactive	inactive	inactive	inactive	inactive	inactive	–	–	inactive
Cc1cc(OI)c(C(C)C)cc1-c1cc(C(C)C)c(OI)cc1C	inactive	inactive	inactive	inactive	inactive	inactive	inactive	inactive	inactive	inactive	inactive	inactive	–	inactive	inactive	inactive	inactive	–	inactive	inactive
CCOC(=O)c1ccccc1C	inactive	inactive	inactive	inactive	inactive	inactive	inactive	inactive	inactive	inactive	inactive	inactive	inactive	inactive	inactive	inactive	inactive	–	–	inactive
CC(C)c1nnc2ccc(-c3ocnc3-c3cc(F)ccc3F)cn12	inactive	inactive	inactive	inactive	inactive	19.5 µM (active)	19.5 µM (active)	inactive	inactive	inactive	inactive	inactive	30.6 µM (active)	inactive	inactive	inactive	inactive	–	–	inactive
O=C(O)c1ccccc1NCCc1ccccc1	inactive	inactive	inactive	inactive	inactive	inactive	inactive	inactive	inactive	inactive	inactive	inactive	inactive	–	inactive	inactive	inactive	inactive	–	inactive
CCCCCCCCCOC(C)=O	inactive	inactive	inactive	inactive	inactive	inactive	inactive	inactive	inactive	inactive	inactive	inactive	inactive	inactive	inactive	inactive	inactive	–	–	inactive
CCn1cc(C(=O)O)c(=O)c2cc(F)c(N3CCNCC3)nc21	inactive	inactive	inactive	inactive	inactive	inactive	inactive	inactive	inactive	inactive	inactive	inactive	inactive	inactive	inactive	inactive	inactive	–	inactive	inactive
